# Assay results: PubChem BioAssay AID449762 (Southern Research Specialized Biocontainment Screening …, 2010)
# The whole screen tested about 330,000 compounds, of which about 1,900 (0.58%) were called active. About 4% were inconclusive and are not listed. No stated cut-off is given here; in the data, inconclusive means inhibition above about 70% without an active follow-up result; inactive means below that. These entries were drawn from the full list. Entries with a potency or affinity are not part of this list.
# Test: M. tuberculosis growth inhibition, HTS (AID 449762);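 further: bacterial growth assessed after seven days of incubation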
# Conditions: M. tuberculosis H37Rv growth inhibition, 7H9 media; at 25 µM; stronger effect = higher value
row,SMILES,inhibition
1,COC(=O)c1ccc(NC(=O)c2ccc[n+]([O-])c2)cc1,-4.13% (inactive)
2,c1ccc2nc3c(nc2c1)OCC1CCCCN31 (stereo unspecified),3.14% (inactive)
3,CC1(C(=O)N(CC(=O)NC2CCCC2)Cc2ccc(Cl)cc2)CC(=O)N=C2C=CC=CN21 (stereo unspecified),-2.69% (inactive)
4,Cc1ccccc1NC(=O)NC(N)=O,-2.65% (inactive)
5,CCN(CC)CCOC(=O)c1ccc(N/C=C(/C#N)c2nc(-c3cc4ccccc4oc3=O)cs2)cc1,9.42% (inactive)
6,Cc1ccc(-c2csc(/C(C#N)=C/Nc3ccc4c(c3)OCCO4)n2)cc1,7% (inactive)
7,Cc1cc(CN(C)C(=O)c2ccc3nc(Cc4ccccc4F)oc3c2)n[nH]1,-6.04% (inactive)
8,Cc1cccc(C(=O)OCC(=O)N(C)CC(=O)Nc2ccc(Cl)c(C(F)(F)F)c2)c1,1.53% (inactive)
9,Cc1ccc(-c2cc(C(=O)N3CCOCC3)no2)cc1,6.22% (inactive)
10,O=C(O)c1cccnc1Nc1cccc(C(F)(F)F)c1,-0.01% (inactive)
11,CNC(=O)c1cccnc1Nc1cccc(C(F)(F)F)c1,-4.06% (inactive)
12,Cc1ccc(C(=O)N(CC(=O)NC2CCCC2)c2cccc(F)c2)s1,9.2% (inactive)
13,CN1CCN(c2cc(-c3cc(O)c4ncccc4c3)ccn2)CC1,28.5% (inactive)
14,CN(C)CCCNC(=O)c1ccc(-c2cc(O)c3ncccc3c2)cc1,3.92% (inactive)
15,CC1(c2cccc(Br)c2)NC(=O)N(CC(=O)NC2CCCCC2)C1=O (stereo unspecified),3% (inactive)
16,CCCCN1C(=O)c2ccc(C(=O)OCC(=O)NCCc3ccc(S(N)(=O)=O)cc3)cc2C1=O,-4.61% (inactive)
17,O=C(NCC(c1cccs1)N1CCOCC1)c1ccc([N+](=O)[O-])cc1 (stereo unspecified),2.63% (inactive)
18,O=C(NCC(c1cccs1)N1CCOCC1)c1cccc([N+](=O)[O-])c1 (stereo unspecified),-5.61% (inactive)
19,CCOc1ccc(NC(=O)CN(C)C(=O)Cc2ccsc2)cc1OCC,-3.21% (inactive)
20,CCOC(=O)Cn1cnc2c(nnn2-c2ccc(OC)cc2)c1=O,-2.34% (inactive)
21,CCOc1cc(/C=C2\N=C(C)OC2=O)cc(Cl)c1OCC(=O)OC,-3.74% (inactive)
22,O=C(C1CCCN1S(=O)(=O)c1cccc2nsnc12)N1CCCCCC1 (stereo unspecified),2.56% (inactive)
23,Cc1nnc(SCC(=O)NCc2ccc(F)cc2)[nH]c1=O,0.54% (inactive)
24,O=S(Cc1ccc(Br)cc1)Cc1nnc(SCc2c(Cl)cccc2Cl)n1-c1ccccc1 (stereo unspecified),-2.91% (inactive)
25,O=S(Cc1ccc(Br)cc1)Cc1nnc(SCc2ccc(Br)cc2)n1-c1ccccc1 (stereo unspecified),57% (inactive)
26,CCOC(=O)c1ccc(S(=O)(=O)NNC(=O)Cc2csc(C)n2)cc1,1.7% (inactive)
